Among the test systems are NCI-H322M lung; HOP-62 NSCLC; NCI-H460 lung; HOP-92 NSCLC; NCI-H522 lung; A549/ATCC NSCLC; 786-0 renal; COLO 205 colon; DU-145 prostate; K-562 leukemia; MALME-3M melanoma; MDA-MB-231 breast; RXF 393 renal; SF-268 CNS; SF-295 CNS; SF-539 CNS; UACC-257 melanoma; M14 melanoma; NCI-H226 lung.
What all share (assay): NCI-60 one-dose screen, 48 h (100 = growth as untreated, 0 = no growth, -100 = all killed)
Holding throughout (conditions): 10 µM unless noted

The structures appear in SMILES notation. Compounds without any hit were thinned out: in the full panel of roughly 83,000, 20% have a hit.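 The test compound was applied at a single concentration to cells in 96-well plates for 48 hours, and percent growth was recorded.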 Values without a mark were called inactive. Activity calls are given as the source filed them. How the source made its calls: active means growth percent below 10; inactive means the rest.

On to `COc1cc2c(/C=C3\C(=O)Nc4ccccc43)c(C(=O)O)[nH]c2cc1C`, for which the growth in the test on NCI-H322M lung is 105%; with HOP-62 NSCLC, 92%; in the test with NCI-H460 lung, 105%; with HOP-92 NSCLC, 63.8%; in the test with NCI-H522 lung, 93.5%; in the test with A549/ATCC NSCLC, 106%. The growth with 786-0 renal is 108%; in the test with COLO 205 colon, 120%; in the test on DU-145 prostate it was 118%; with K-562 leukemia it was 103%; with MALME-3M melanoma, 99.5%; with MDA-MB-231 breast, 87.9%. Also, the growth in the test on RXF 393 renal is 107%; in the test on SF-268 CNS, 96.6%; in the test with SF-295 CNS, 101%; in the test on SF-539 CNS it was 101%; with UACC-257 melanoma, 106%; in the test with M14 melanoma, 105%.

For `CC/C=C1/C(=O)C=C[C@@H]1C/C=C\CCCC(=O)OC`, the growth in the test with NCI-H226 lung was 88.1%; in the test with NCI-H322M lung, 108%; with HOP-62 NSCLC, 90.5%; in the test with NCI-H460 lung it was 97.9%; in the test on HOP-92 NSCLC it was 91.3%; with NCI-H522 lung, -38.3% (active). Also, the growth in the test with A549/ATCC NSCLC is 90.2%; in the test with 786-0 renal it was 82.5%; with COLO 205 colon, 97.3%; with DU-145 prostate it was 77.1%; in the test with K-562 leukemia, 4.34% (active); in the test with MALME-3M melanoma, 56.3%. Moreover, the growth in the test with MDA-MB-231 breast was 28.7%; in the test on RXF 393 renal it was 103%; with SF-268 CNS, 79.7%; in the test on SF-295 CNS it was 88.7%; in the test on SF-539 CNS it was 108%; in the test with UACC-257 melanoma, 73.1%. Also, the growth in the test with M14 melanoma is 50.5%.

Turning to `O=C1C(Cl)=C(NCCN2CCOCC2)C(=O)c2ncccc21`, the growth is -37.8% (active) with NCI-H226 lung; 1.09% (active) in the test with NCI-H322M lung; -63% (active) in the test with HOP-62 NSCLC; 0.786% (active) with NCI-H460 lung; 72.6% in the test with HOP-92 NSCLC; -74% (active) with NCI-H522 lung. For the same compound, the growth with A549/ATCC NSCLC is -54.3% (active); in the test on 786-0 renal, 18.1%; in the test on COLO 205 colon it was -75.2% (active); in the test on DU-145 prostate, -88.5% (active); in the test on K-562 leukemia it was -33.5% (active); in the test on MALME-3M melanoma it was -79.3% (active). Besides, the growth in the test on MDA-MB-231 breast is 18.6%; in the test with RXF 393 renal it was -27.5% (active); in the test with SF-268 CNS, 11%; with SF-295 CNS, -40.5% (active); in the test on SF-539 CNS, -85.8% (active); in the test on UACC-257 melanoma, -92.8% (active). The growth with M14 melanoma is -85.9% (active).

On to `CCCCNC1=C(OCC)C(=O)c2ccccc2C1=O`, for which the growth in the test on NCI-H226 lung was 105%; with NCI-H322M lung, 103%; in the test on HOP-62 NSCLC, 125%; in the test on NCI-H460 lung it was 92.6%; with HOP-92 NSCLC, 74.5%; in the test with NCI-H522 lung, 98.4%. Moreover, the growth is 99.2% with A549/ATCC NSCLC; 94.8% in the test with 786-0 renal; 116% in the test with COLO 205 colon; 104% in the test on DU-145 prostate; 126% in the test with K-562 leukemia; 121% with MALME-3M melanoma. The growth in the test on MDA-MB-231 breast is 98.9%; with RXF 393 renal, 92.8%; in the test on SF-268 CNS, 97.3%; in the test with SF-295 CNS it was 103%; with SF-539 CNS it was 112%; in the test with UACC-257 melanoma it was 95.7%. Also, in the test on M14 melanoma, the growth was 95.5%.

As to `O=c1nc(Nc2nc3ccccc3s2)[nH]c(=O)c2ccccc12`, the growth is 92.8% in the test on NCI-H226 lung; 105% with NCI-H322M lung; 91.2% with HOP-62 NSCLC; 103% in the test with NCI-H460 lung; 83.4% with HOP-92 NSCLC; 96.8% with NCI-H522 lung. The growth in the test with A549/ATCC NSCLC is 106%; with 786-0 renal, 96%; in the test with COLO 205 colon, 112%; in the test with DU-145 prostate, 106%; in the test on K-562 leukemia, 95.9%; in the test with MALME-3M melanoma, 99.7%. Besides, the growth is 98.3% in the test with MDA-MB-231 breast; 98.1% in the test on RXF 393 renal; 102% in the test on SF-268 CNS; 99.3% in the test on SF-295 CNS; 97.5% in the test on SF-539 CNS; 107% in the test with UACC-257 melanoma. In addition, in the test with M14 melanoma, the growth was 101%.

For the origin of these results see PubChem BioAssay (NCI).
